Source: PubChem (National Center for Advancing Translational Sciences (NCATS))
PINK1 expr mod – modulators of PINK1 expression. PINK1 immunofluorescence, high-content cytometry, 24 h. Potency, µM (series often up to 76.6 µM), for the others: top-dose activation (PINK1 increase), usual class: activators. actives 0.2% (n = 410,000). AID 624263; active = well fitted activation curve with a large enough effect; inconclusive = small, poorly fitted or top-dose-only effect; cell line not stated here; also: % of control where 0% means no effect; nearly all actives have a fitted effect of over 65% in size
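PINK1 protein, normally rapidly degraded, was detected by immunofluorescence after 24 hour compound treatment of a stable cell line. Titration data (5 concentrations) came from laser-scanning cytometry, with CCCP-treated wells as controls.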
KB-V1 MDR tox – KB-V1 MDR subline cytotoxicity | Potency, µM (titrated, usually from 46.1 µM), actives largely listed as cytotoxic | KB-V1 MDR cells viability, CellTiter-Glo, 72 h | actives 3.4% (n = 400,000); also: % is scaled to controls: 0 for no effect and ±100 for the full control effect; nearly all actives have a fitted effect of over 60% in size
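Cytotoxicity via CellTiter-Glo luminescence after 72 h compound exposure at 37 degrees C. Cells: drug-selected KB-V1 line, DMEM phenol-red free plus 10% FBS. Compounds tested at multiple concentrations; normalized data fitted to concentration-effect curves.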
12-LOX inh – blocks human arachidonate 12S-lipoxygenase; P18054; purified 12hLO, xylenol orange hydroperoxide absorbance; AID 1671190; Potency, µM (highest dose often 108 µM), inactives show at the highest dose activity change, negative = inhibition, actives largely listed as inhibitors; actives 1.1% (n = 580,000); also: % is scaled to controls: 0 for no effect and ±100 for the full control effect
Target sequence (P18054 whole entry, looked up): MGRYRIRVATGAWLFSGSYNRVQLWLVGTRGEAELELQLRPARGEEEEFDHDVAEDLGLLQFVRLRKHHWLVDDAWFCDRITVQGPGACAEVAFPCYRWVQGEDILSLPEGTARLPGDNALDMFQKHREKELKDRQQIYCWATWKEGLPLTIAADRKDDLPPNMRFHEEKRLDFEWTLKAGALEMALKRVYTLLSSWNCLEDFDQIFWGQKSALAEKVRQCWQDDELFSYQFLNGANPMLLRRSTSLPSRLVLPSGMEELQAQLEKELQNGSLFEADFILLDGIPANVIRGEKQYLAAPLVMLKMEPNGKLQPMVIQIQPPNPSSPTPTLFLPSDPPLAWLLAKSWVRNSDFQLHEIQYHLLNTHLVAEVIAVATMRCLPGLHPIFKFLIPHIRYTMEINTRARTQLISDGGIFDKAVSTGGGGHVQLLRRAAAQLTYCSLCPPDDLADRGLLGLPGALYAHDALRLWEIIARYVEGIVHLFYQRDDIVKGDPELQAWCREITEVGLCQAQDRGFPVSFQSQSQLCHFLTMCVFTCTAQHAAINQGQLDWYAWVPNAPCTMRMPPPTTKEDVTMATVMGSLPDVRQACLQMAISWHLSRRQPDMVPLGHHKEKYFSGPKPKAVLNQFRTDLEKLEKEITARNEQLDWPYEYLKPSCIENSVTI
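Hydroperoxide product was detected by ferrous iron/xylenol orange as the 573 to 405 nm absorbance ratio. Arachidonic acid at 40 uM (final) was turned over for 30 min at room temperature by 150 nM human 12hLO, pH 7.0 Hepes buffer, after 15 min compound preincubation.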
SW480 rerep – DNA re-replication induction in SW480 cells; SW480 DNA re-replication, Hoechst DNA content imaging, 48 h; Potency, µM (series often up to 46.1 µM), for the others: top-dose re-replication activation, actives largely listed as activators; actives 1.8% (n = 340,000); AID 624297; also: % of control where 0% means no effect; nearly all actives have a fitted effect of over 55% in size
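SW480 cells exposed to compounds for 48 hr at 37 C, 5% CO2, then Hoechst-stained 40 min. Nuclear DNA content imaged by fluorescence scanning (405 nm excitation, 500-530 nm emission); re-replication scored as increased high-intensity nuclei.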
KB-3-1 cytotox – kills parental KB-3-1 adenocarcinoma cells; KB-3-1 viability, CellTiter-Glo ATP luminescence, 72 h; Potency, µM (titrated, usually from 46.1 µM), hits mostly cytotoxic; actives 1.4% (n = 400,000); AID 1347075; also: % is scaled to controls: 0 for no effect and ±100 for the full control effect; nearly all actives have a fitted effect of over 60% in size
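Cytotoxicity measured as CellTiter-Glo luminescence after 72 h at 37 C. Compound titrations were pinned onto drug-naive KB-3-1 parental adenocarcinoma cells grown in DMEM with 10% FBS, and normalized data fitted to concentration-response curves.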
MCF10A rereplic – inducers of DNA re-replication in MCF 10A breast cells. MCF 10A DNA re-replication, Hoechst nuclear intensity, 48 h. Potency, µM (titrated, usually from 46.1 µM), inactives show at the highest dose activity, positive = re-replication, actives largely listed as activators. actives 2.9% (n = 350,000). AID 624296; also: % of control where 0% means no effect; nearly all actives have a fitted effect of over 50% in size
Numbers without * were called inactive; i = inactive; ? = inconclusive; . = not tested or not shown; ! = not confirmed by another sample; [ ] = another dose, or the depositor's remark. An excerpt weighted towards active compounds, which were near 5.8% of everything screened. Unless noted, calls follow the shape of the dose curve; as a rule, active = well fitted curve in the direction sought with a large enough effect; inconclusive = small, poorly fitted or top-dose-only effect, or another doubt; inactive = no such curve, though single readings can be large; an effect the other way counts as inactive or inconclusive. Potency is read from the fitted curve at half-maximal effect.

SMILES	PINK1 expr mod	KB-V1 MDR tox	12-LOX inh	SW480 rerep	KB-3-1 cytotox	MCF10A rereplic
CCN1CCN(S(=O)(=O)c2ccc(S(=O)(=O)N(CC)Cc3ccccc3)cc2)CC1	1%[38.3 µM]	?	1.4µM*	12µM*	i	1.8µM*
CCCCN(C)C(=O)C1CCN(C/C(C)=C/c2ccccc2)CC1	-2%	i	?	6%	i	5%
OC1CN=C2CCCc3c2n(c2ccc(Cl)cc32)C1 (centres undefined)	3%	i	-29%	3%	?	?
Cc1cccc(NC(=O)N2CCC(c3nc4ccccc4o3)CC2)c1	-5%[38.3 µM]	18µM*	-16%	-8%	i	-10%
COc1ccc(-c2nc(-c3cccc(C)c3)nc(N3CCN(C)CC3)c2C#N)cc1	5%	4.6µM*	?	?	5.8µM*	?
CCCOc1ccc(C(=O)NNC(=S)NC(=O)CC)cc1	-30%[38.3 µM]	?	?	?	13µM*	16µM*
CCOC(=O)c1cc(CC)sc1NC(=O)c1ccc(N2CCOCC2)c([N+](=O)[O-])c1	?	i	1%	-3%	i	27%
CCCCn1c(NC(=O)c2ccccc2Cl)c(C#N)c2nc3ccccc3nc21	40µM*	?	0%	16µM*	?	2.6µM*
COc1ccc(-c2sc3cc(OC)c(OC)cc3c2C#CCO)cc1	7%	i	-90%	3.3µM*	i	7%
Cn1c(CN2CCOCC2)nc2cc(NC(=O)COc3ccccc3)ccc21	4%	16µM*	5%	1%	i	-2%
CC(=O)Nc1ccc2cc3ccc(NC(C)=O)cc3nc2c1	2%	i	-2%	-4%	23µM*	-8%
COc1ccc(OC)c(/C=C/C(=O)N2C(=O)c3cccc(N)c3C2=O)c1	2%	?	-11%	?	?	18µM*
Nc1nccnc1C(=O)NCc1cccc(Cl)c1	.	.	-16%	.	.	.
CSc1nnc(NC(=O)c2cc(=O)c3cc(Cl)c(C)cc3o2)s1	.	.	-2%	.	.	.
C=CCn1c(SCC(=O)c2cc(C)n(C(C)COC)c2C)nc2sc(C)c(C)c2c1=O (centres undefined)	8%[38.3 µM]	8.2µM*	-12%	?	i	18µM*
CCc1nnc(NC(=O)CSc2nnc(-c3ccccc3O)n2-c2ccc(C)cc2C)s1	5%	18µM*	0%	18µM*	?	9.2µM*
O=C(CCOc1ccccc1)Nc1ccc(Cl)c(S(=O)(=O)N2CCOCC2)c1	3%	i	2%	0%	i	10%
COc1ccc(-n2c(COc3ccc(Cl)cc3Cl)n[nH]c2=S)cc1	1%	i	?	.	i	.
CSc1cccc(-n2cc(-c3ccc4c(c3)OCO4)[nH]c2=O)c1	10%	7.3µM*	.	21µM*	4.1µM*	21µM*
COc1cc(NC(=S)NC(=O)c2ccc(C(C)(C)C)cc2)ccc1NC(=O)c1cccs1	-2%	i	6.3µM*	-1%	i	4%
Cc1ccc(C(=O)/C=C/c2ccc3ncccc3c2)cc1	0%	i	-16%	?	i	18µM*
N#Cc1ccc(CN2CCCN(CC(=O)N3CCN(C4CCS(=O)(=O)C4)CC3)CC2)cc1 (centres undefined)	.	.	42%	.	.	.
CCN(CC)C(=O)CN1C(=O)C2(OCC(C)(c3ccccc3)CO2)c2ccccc21 (centres undefined)	.	i	-4%	10%	i	-2%
Cc1oncc1C(=S)Nc1ccccc1	?	i	?	6.5µM*	i	8.2µM*
COc1ccc(NC(=O)CSc2nnc3ccccn23)cc1S(=O)(=O)N1CCCCC1	.	.	11%	.	.	.
SMILES	PINK1 expr mod	KB-V1 MDR tox	12-LOX inh	SW480 rerep	KB-3-1 cytotox	MCF10A rereplic
Cc1ccc(S(=O)(=O)N(CC(=O)N=Nc2c(O)[nH]c3ccccc23)c2cccc(C)c2)cc1	2%	21µM*	1%	?	21µM*	?
CCCN1C(=O)/C(=C/c2ccc(C)o2)SC1=Nc1ccc(OC)cc1	7%	i	13µM*	1%[9.22 µM]	i	16µM*
CCN(CC)CCC(=O)N1c2ccccc2Sc2ccc(NC(=O)OC)cc21	0%	i	28µM*	?	i	23µM*
CCN(CC)c1ccc(/C=N/NC(=O)c2nnn(-c3nonc3N)c2C(C)C)c(O)c1	14%	i	-19%	23µM*	1.3µM*	18µM*
CN1C2CCC1/C(=C\c1ccccc1)C(=O)/C2=C\c1ccccc1	-2%	i	-3%	?	7.3µM*	?
CC(C)CCN1CCC(O)(c2csc(CN3CCc4ccccc4C3)n2)CC1	.	.	39%[176 µM]	.	.	.
CC(=O)NCCc1nc2cc(NC(=O)c3ccccc3C)ccc2n1C	2%	?	8%	-2%	i	0.58µM*
CCNC(=S)Nc1ccc(C)c(S(=O)(=O)Nc2ccccc2OC)c1	1%	i	-26%	-4%	i	17%
Cc1ccccc1Nc1nc(-c2ccccc2)c(C(=O)Nc2cccnc2)s1	-1%	i	0%	?	i	23µM*
CCOC(=O)c1c(NC(=O)C(Sc2ccccc2)c2ccccc2)sc(C(N)=O)c1C (centres undefined)	6%	?	-14%	3%	?	16%
CC(NC(=O)NCCNc1ncccn1)c1ccccn1 (centres undefined)	.	.	-11%	.	.	.
O=C(Nc1ccccc1Br)C1CCC(=O)N1Cc1ccccc1Cl (centres undefined)	-17%[38.3 µM]	21µM*	-16%	2%	i	3%
CN(C(=O)COC(=O)c1n[nH]c(=O)c2ccccc12)c1ccccc1	0%	i	-5%	-2%	i	0%
CCOc1cc(/C=N/O)ccc1OCc1ccc([N+](=O)[O-])cc1	0%	i	18%	10%	i	13%
Cc1cc2cc3c(=O)[nH]c(=O)cc-3n(CC(O)C(O)C(O)CO)c2cc1C (centres undefined)	6%	i	-17%	.	i	.
Cc1c(CCOC(=O)C2C3CC4CC(C3)CC2C4)sc[n+]1CC(=O)c1ccc(Br)cc1 (centres undefined)	-3%	?	40µM*!	-2%	?	?
Cc1cc(C)n(-c2cc(C(C)(C)C)nc3c(-c4ccc(Cl)cc4)cnn23)n1	26%[38.3 µM]	i	0%	?	i	23µM*
NC(=O)C1Cc2ccccc2CN1C(=O)CCc1nc2ccccc2[nH]c1=O (centres undefined)	.	.	5%	.	.	.
CNC(=O)c1cn2c(n1)CN(S(=O)(=O)c1cccc(OC)c1)CC2	.	.	15%[6.33 µM]	.	.	.
COC(=O)c1ccc(N2CCN(C)CC2)c(NC(=O)c2cc3ccccc3o2)c1	3%	3.3µM*	-17%	-4%	i	1%
CC[n+]1c(/C=C2/C=C(C)CC(C)(C)C2)sc2ccc(OC)cc21	?	i	?	?	21µM*	16µM*
O=C(CCC1N=C2c3ccccc3N=C(SCc3ccc(Cl)cc3)N2C1=O)NCc1ccco1 (centres undefined)	2%	6.5µM*	-8%	?	?	?
CCCC(=O)OCCC(C)CCC=C(C)C (centres undefined)	.	.	135%[176 µM]	.	.	.
